The list is not random: actives were taken first. Their share in the collection is about 4.6%.
tim23-1 inh – growth inhibitors of tim23-1 mutant yeast, primary screen, luminescence, uHTS; S. cerevisiae tim23-1 growth, BacTiter-Glo luminescence, 24 h; AID 463212, 2010; actives 1.3% (n = 330,000); inhibition, % at 20 µM;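 active = growth inhibition of the mutant yeast at or above 50%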;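 also: temperature-sensitive mutant grown at 25 °C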
SKKanGAS inh – S. pyogenes SKKanGAS growth inhibitors in kanamycin, primary screen, streptokinase expression inhibitor project, SKKanGAS strain, BacTiter-Glo luminescence; 6 h; inhibition, % at 7.5 µM; actives 1.3% (n = 300,000);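 active = mean replicate score, as percent of positive control median, at least 50; inconclusive = mean below 50 but one replicate at or above 50; inactive = mean and every replicate below 50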;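 also: strain carries kanamycin resistance gene driven by streptokinase promoter and grows in 40 µg/ml kanamycin; loss of luminescence reflects streptokinase promoter inhibition or plain growth inhibition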
PfHsp90 set2 – growth inhibition of PfHsp90-expressing yeast, primary screen, antimalarial PfHsp90 inhibitor project, S. cerevisiae, BacTiter-Glo luminescence, single point, set 2; inhibition, % at 9.4 µM; AID 504621, 2011; BacTiter-Glo ATP, 48 h; yeast lacking PDR1 and PDR3 efflux regulators; actives 0.32% (n = 310,000);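 active = every replicate shows inhibition above about 80%, whatever the replicate mean, limit read from the data; inconclusive = mean inhibition reaches the set limit but some replicate falls short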
tim10-1 inh – growth inhibitors of tim10-1 mutant yeast, primary screen, luminescence, uHTS | AID 463190, 2010 | S. cerevisiae tim10-1 ts strain growth, BacTiter-Glo, 24 h | inhibition, % at 20 µM | actives 2.2% (n = 330,000);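 active = inhibition of at least 40%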;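 also: mutant grown at 25 °C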
TIM10 inh – growth inhibitors of isogenic TIM10 control yeast, primary screen, counter-screen for tim10-1 yeast inhibitor project, luminescence, uHTS; AID 463195, 2010; inhibition, % at 10 µM; S. cerevisiae TIM10 strain growth, BacTiter-Glo luminescence, 24 h; actives 1.4% (n = 330,000);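 active = inhibition of 40% or more at the single tested concentration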;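 also: wild-type TIM10 isogenic control strain grown at permissive 25 °C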
NLRP3 yeast inh – NALP3 inflammasome inhibitors in reconstituted yeast, primary screen, luminescence, uHTS; Yeast reconstituted NLRP3/ASC/caspase-1, beta-gal luminescence, 24 h; inhibition, % at 10 µM; actives 0.39% (n = 330,000); AID 2825, 2010;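 active = inhibition of 50% or more; inactive = inhibition below 50%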
Of the large screens only hits and unclear results are named; the others gave an inactive call.

Cc1nn(-c2ccccc2)c(Cl)c1C1C(C#N)=C(N)OC2=C1C(=O)CCC2 (configuration not stated)	SKKanGAS inh 86.9
CCOc1cc(OCC)cc(C(=O)NC(=S)Nc2cccc(C(F)(F)F)c2)c1	none (no result: PfHsp90 set2)
c1csc(-c2cn3ccc4ccccc4c3n2)c1	none
Cc1ccc(/C=c2\sc3nc(-c4ccco4)nn3c2=O)o1	none
O=C(COc1ccc(Cl)cc1Cl)Nc1ccc(C(=O)Nc2ccccc2C(=O)O)cc1	SKKanGAS inh 61.6
O=C(c1ccc(Oc2ccc([N+](=O)[O-])cc2)cc1)N1CCCCCC1	none
Cc1cc(C)cc(CC(Cc2nc3ccccc3[nH]2)c2nc3ccccc3[nH]2)c1 (configuration not stated)	SKKanGAS inh 57
CCC1CCCCN1C(=S)NC(=O)c1cccc([N+](=O)[O-])c1 (configuration not stated)	SKKanGAS inh 53
Cc1ccc(S(=O)(=O)N2CCC(C(=O)N/N=C/c3ccncc3)CC2)cc1	none
COc1ccc(C(=O)N2CCCCCC2)cc1S(=O)(=O)N1CCOCC1	none
O=C(N/N=C/c1c[nH]c2ccccc12)c1sc2ccccc2c1Cl	none (no result: PfHsp90 set2)
COc1c(N2CCN[C@H](C)C2)c(F)cc2c(=O)c(C(=O)O)cn(C3CC3)c12	SKKanGAS inh 101.4 (no result: PfHsp90 set2)
CCCCCC(=O)N(O)C1CC(=O)N(c2ccccc2)C1=O (configuration not stated)	PfHsp90 set2 105
Cc1cc2c(cc1C)CSC(c1c(O)ccc3ccccc13)SC2	SKKanGAS inh 94.4, PfHsp90 set2 100.0
CC[C@H]1OC(=O)[C@H](C)[C@@H](O[C@H]2C[C@@](C)(OC)[C@@H](O)[C@H](C)O2)[C@H](C)[C@@H](O[C@@H]2O[C@H](C)C[C@H](N(C)C)[C@H]2O)[C@](C)(O)C[C@@H](C)C(=NOCOCCOC)[C@H](C)[C@@H](O)[C@]1(C)O	SKKanGAS inh 107.4
C=CC1=C(C(=O)O)N2C(=O)C(NC(=O)Cc3ccccc3)C2SC1 (configuration not stated)	SKKanGAS inh 94.8
CCCC(=O)NC(c1cccs1)c1cc([N+](=O)[O-])c2cccnc2c1O (configuration not stated)	SKKanGAS inh 85.6 (no result: tim23-1 inh, tim10-1 inh, TIM10 inh, NLRP3 yeast inh)
Cc1ccc(NC(=S)Nc2ccc(C(C)C)cc2)cc1S(=O)(=O)N1CCCCCC1	SKKanGAS inh 55.5
Cc1cc(N2CCN(c3cccc(C)c3C)CC2)nc(-c2ccccc2)n1	PfHsp90 set2 135
COc1cccc2sc(Nc3nnc(-c4cccs4)o3)nc12	SKKanGAS inh 91.9 (no result: PfHsp90 set2)
CCn1cnc2cc(NCc3ccc(C)cc3)ccc21	none
COc1ccc(NS(=O)(=O)c2cc([N+](=O)[O-])ccc2N/N=C\c2c(C)[nH]c3ccccc23)cc1	none
O=C1C(NS(=O)(=O)c2cccs2)=C(N2CCN(c3cccc(C(F)(F)F)c3)CC2)C(=O)c2ccccc21	SKKanGAS inh 54.5
CC(C)OC(=O)c1c(NS(=O)(=O)c2ccccc2)sc2c1CCCC2	SKKanGAS inh 96.7
COc1ccc(/C=C2\Oc3ccccc3C2=O)cc1	none (no result: SKKanGAS inh)
FC(F)(F)c1cc(-c2ccccc2)nc(N2CCCCCC2)n1	SKKanGAS inh 86.2
O=C(Nc1ccc2nc3ccccc3nc2c1)c1ccccc1	none (no result: tim23-1 inh, tim10-1 inh, TIM10 inh, NLRP3 yeast inh)
Cc1ccccc1C(=O)NC(C(N)=O)P(=O)(OC(C)C)OC(C)C (configuration not stated)	none
O=[N+]([O-])c1ccc(Sc2cc[n+]([O-])c3ccccc23)c([N+](=O)[O-])c1	none
CC(C)N1C(=O)/C(=C\c2nc3ccccc3c(=O)[nH]2)c2ccccc21	PfHsp90 set2 98 (no result: tim23-1 inh, SKKanGAS inh, tim10-1 inh, TIM10 inh, NLRP3 yeast inh)
Cc1ccc(/C=N/NC(=O)COc2ccc(Cl)c(C)c2)o1	none
COc1ccc(OC)c(NC(=O)C2CCN(C(=O)C3CC(=O)N(c4ccc(C)cc4)C3)CC2)c1 (configuration not stated)	none
Nc1cc(-c2ccc(Br)cc2)nc2cc(-c3ccccc3)nn12	none
FC(F)(F)c1cnc(-c2cnc(-c3ccccn3)nc2)c(Cl)c1	SKKanGAS inh 55.5
O=C(Nc1ccc2c(c1)CCC2)c1cc(S(=O)(=O)Nc2ccc(F)cc2)c(Cl)cc1Cl	SKKanGAS inh 102.7

Screens deposited in PubChem BioAssay by several laboratories.
